# Laboratory results: PubChem BioAssay (Tox21)
# Inconclusive results are not listed. A call without a number means that no potency is given here. Activity calls are given as the source filed them. Unless noted, the call rests on the fitted dose curve; in most records, active means well fitted curve in the direction sought with a large enough effect in the repeat runs; inconclusive means weak or mixed curves; inactive means no such curve, though single readings can be large; an effect the other way counts as inactive or inconclusive.
# Assays:
# [1] = qHTS assay to identify small molecule antagonists of the glucocorticoid receptor (GR) signaling pathway - cell viability counter screen (AID 720693); conditions: GR-bla HeLa viability, CellTiter-Glo luminescence, 18 h, with 5 nM dexamethasone present; series mostly up to 58.5 µM; further: nearly all actives have a fitted effect of over 55% in size
# [2] = target: Androgen receptor (Homo sapiens) (UniProt P10275); assay: qHTS assay to identify small molecule antagonists of the androgen receptor (AR) signaling pathway (AID 743035; active means well fitted inhibition curve with a large enough effect in the signal ratio in the repeat runs, not every such curve was filed as active; the % refers to the signal ratio); conditions: HEK293 AR-UAS-bla, R1881-stimulated, beta-lactamase FRET, 16 h; series mostly up to 58.5 µM
# Outline: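 Beta-lactamase FRET read (2 h RT incubation with LiveBLAzer B/G) following 16 h of compound plus R1881 treatment of AR-UAS-bla HEK293 cells, which had been pre-incubated 4 h at 37C.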
# [3] = target: Androgen receptor (Homo sapiens) (UniProt P10275); assay: qHTS assay to identify small molecule agonists of the androgen receptor (AR) signaling pathway (AID 743036; active means well fitted activation curve with a large enough effect in the signal ratio in the repeat runs, with a control signal flat, not every such curve was filed as active; the % refers to the signal ratio); conditions: HEK293 AR-UAS-bla GripTite, beta-lactamase FRET ratio, 16 h; series mostly up to 62.4 µM
# Outline: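 AR-UAS-bla HEK293 cells, plated 4 h before dosing, were treated with compound for 16 h at 37C. beta-Lactamase reporter read after 2 h with LiveBLAzer B/G FRET substrate at room temperature.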
# [4] = target: Androgen receptor (Homo sapiens) (UniProt P10275); assay: qHTS assay to identify small molecule agonists of the androgen receptor (AR) signaling pathway using the MDA cell line (AID 743040; further: nearly all actives have a fitted effect of over 20% in size); conditions: MDA-kb2 AR-luc cells, MMTV luciferase, 16 h, stronger effect = higher value; series mostly up to 70.3 µM
# Outline: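 MDA-kb2 breast carcinoma cells carrying MMTV-luciferase (responsive to AR and GR), plated 5 h then treated 16 h with compounds at 37C, 0% CO2. Read-out was ONE-Glo luminescence after 30 min at room temperature.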
# [5] = qHTS assay to identify small molecule antagonists of the androgen receptor (AR) signaling pathway using the MDA cell line - cell viability counter screen (AID 743041; further: nearly all actives have a fitted effect of over 45% in size); conditions: MDA-kb2 viability, CellTiter-Fluor, 16 h, cells co-treated with R1881 androgen agonist; series mostly up to 70.3 µM
# Outline: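 MDA-kb2 AR-luc cells (MMTV-luciferase, AR/GR responsive) treated with compounds plus R1881 agonist for 16 h at 37C. CellTiter-Fluor added at 15.5 h; fluorescence read after 30 min in the same wells.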
# [6] = target: Androgen receptor (Homo sapiens) (UniProt P10275); assay: qHTS assay to identify small molecule antagonists of the androgen receptor (AR) signaling pathway using the MDA cell line (AID 743042; further: nearly all actives have a fitted effect of over 55% in size); conditions: MDA-kb2 AR-luc, MMTV luciferase, R1881 antagonist, 16 h; series mostly up to 70.3 µM
# Outline: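 MDA-kb2 breast carcinoma cells carrying MMTV-luciferase (AR/GR responsive) were co-treated with compounds and the agonist R1881 for 16 h at 37C. Inhibition read as ONE-Glo luminescence; CellTiter-Fluor fluorescence measured in parallel for cytotoxicity.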
# [7] = qHTS assay to identify small molecule antagonists of the thyroid receptor (TR) signaling pathway - cell viability counter screen (AID 743064); conditions: GH3.TRE-Luc viability, CellTiter-Fluor, 24 h; series mostly up to 70.3 µM; further: nearly all actives have a fitted effect of over 50% in size
# Outline: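 GH3.TRE-Luc rat pituitary cells dosed after 4 hr plating, co-stimulated with T3 at 1 nM final, incubated 23.5 h at 37 C. Viability measured in the same wells by CellTiter-Fluor fluorescence after 30 min further at 37 C.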
# [8] = qHTS assay to identify small molecule antagonists of the thyroid receptor (TR) signaling pathway (AID 743065); conditions: GH3.TRE-Luc, T3-stimulated luciferase inhibition, 23.5 h; series mostly up to 70.3 µM; further: nearly all actives have a fitted effect of over 55% in size
# Outline: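 GH3.TRE-Luc rat pituitary cells (two TREs driving luciferase) were dosed with compound, then stimulated with 1 nM T3 (final) for 23.5 h at 37 C. ONE-Glo luminescence was the read-out, with CellTiter-Fluor fluorescence as the cytotoxicity counter-screen.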
# [9] = tested on: thyroid hormone receptor (rat, GH3 cells); assay: qHTS assay to identify small molecule agonists of the thyroid receptor (TR) signaling pathway (AID 743066; calls by dose curve); conditions: GH3.TRE-Luc cells, TR agonist luciferase, 24 h; series mostly up to 83.9 µM
# [10] = target: Estrogen receptor (Homo sapiens) (UniProt P03372); assay: qHTS assay to identify small molecule antagonists of the estrogen receptor alpha (ER-alpha) signaling pathway (AID 743069; active means well fitted curve in the direction sought with a large enough effect in the signal ratio in the repeat runs, not every such curve was filed as active; the % refers to the signal ratio); conditions: HEK293 ER-alpha-UAS-bla, beta-lactamase ratio, antagonist mode; series mostly up to 69.4 µM
# Outline: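 HEK293 ER-alpha-UAS-bla GripTite cells, held overnight in 2% charcoal-stripped FBS, 5,000 cells/well, preincubated 4 h, then compound plus 17beta-estradiol for 18 h at 37C. Beta-lactamase read by LiveBLAzer B/G FRET substrate, 2 h at room temperature.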
# [11] = qHTS assay to identify small molecule antagonists of the estrogen receptor alpha (ER-alpha) signaling pathway - cell viability counter screen (AID 743074; calls by dose curve;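 further: HEK293 cells carrying ER-alpha-UAS-bla reporter stimulated with 17beta-estradiol; nearly all actives have a fitted effect of over 45% in size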); conditions: ERalpha-bla HEK293 viability, CellTiter-Glo luminescence, 18 h; series mostly up to 69.4 µM
# [12] = target: Estrogen receptor (Homo sapiens) (UniProt P03372); assay: qHTS assay to identify small molecule agonists of the estrogen receptor alpha (ER-alpha) signaling pathway (AID 743075; calls by dose curve); conditions: HEK293 ER-alpha-UAS-bla, beta-lactamase FRET ratio, 18 h; series mostly up to 70.1 µM
# [13] = target: Estrogen receptor (Homo sapiens) (UniProt P03372); assay: qHTS assay to identify small molecule agonists of the estrogen receptor alpha (ER-alpha) signaling pathway using the BG1 cell line (AID 743079); conditions: BG1Luc4E2 cells, ERE-luciferase agonist, 22 h; series mostly up to 70.3 µM; further: nearly all actives have a fitted effect of over 20% in size
# [14] = qHTS assay to identify small molecule antagonists of the estrogen receptor alpha (ER-alpha) signaling pathway using the BG1 cell line (AID 743080; calls by dose curve;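 further: BG1 cells stimulated with 17beta-estradiol alongside compound; nearly all actives have a fitted effect of over 25% in size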); conditions: BG1Luc4E2 ERE-luciferase antagonist mode, luminescence; series mostly up to 70.3 µM
# Outline: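 Seeding, 24 h rest, compound transfer from DMSO, 17beta-estradiol addition, 21.5 h incubation, CellTiter-Fluor (30 min, 37 C), then ONE-Glo (30 min, room temperature): this sequence was run on BG1-Luc-4E2 reporter cells.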
# [15] = qHTS assay to identify small molecule antagonists of the estrogen receptor alpha (ER-alpha) signaling pathway using the BG1 cell line - cell viability counter screen (AID 743081); conditions: BG1Luc4E2 viability, CellTiter-Fluor, 22 h; series mostly up to 70.3 µM;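 further: compound given together with 17beta-estradiol as the ER stimulus; nearly all actives have a fitted effect of over 45% in size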
# Aromatase (Homo sapiens) = Aromatase (Homo sapiens) (UniProt P11511); assay: qHTS assay to identify aromatase inhibitors (AID 743083); conditions: MCF-7 aro ERE, testosterone-driven ERE luciferase, 24 h; series mostly up to 70.3 µM; further: nearly all actives have a fitted effect of over 55% in size; further: potency means the concentration at half of the fitted maximal effect
# [16] = qHTS assay for identifying genotoxic compounds that show differential cytotoxicity against isogenic chicken DT40 cell lines with known DNA damage response pathways - wild type cell line (AID 743012); conditions: DT40 wild type chicken cells viability, CellTiter-Glo, 40 h; series mostly up to 68.4 µM; further: nearly all actives have a fitted effect of over 60% in size
# Outline: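 First, wild type DT40 cells were plated at 300 per well and equilibrated about 0.5 h at 37 C/5% CO2. Next, compounds in DMSO were added and exposure lasted 40 h. Finally, CellTiter-Glo was added for 30 min at room temperature and luminescence recorded.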
# [17] = qHTS assay for identifying genotoxic compounds that show differential cytotoxicity against isogenic chicken DT40 cell lines with known DNA damage response pathways - Rev3 mutant cell line (AID 743014); conditions: chicken DT40 Rev3-/- viability, CellTiter-Glo, 40 h; series mostly up to 68.4 µM; further: nearly all actives have a fitted effect of over 55% in size
# [18] = qHTS assay for identifying genotoxic compounds that show differential cytotoxicity against isogenic chicken DT40 cell lines with known DNA damage response pathways - Rad54/Ku70 mutant cell line (AID 743015); conditions: DT40 Rad54/Ku70 mutant viability, CellTiter-Glo, 40 h; series mostly up to 66.8 µM; further: nearly all actives have a fitted effect of over 60% in size; further: potency means the concentration at half of the fitted maximal effect
# [19] = qHTS assay to identify small molecule antagonists of the androgen receptor (AR) signaling pathway - cell viability counter screen (AID 743033; further: nearly all actives have a fitted effect of over 45% in size); conditions: AR-bla HEK293 viability, CellTiter-Glo luminescence, 16 h; series mostly up to 58.5 µM
# Androgen receptor (Homo sapiens), sequence (P10275 whole entry, looked up): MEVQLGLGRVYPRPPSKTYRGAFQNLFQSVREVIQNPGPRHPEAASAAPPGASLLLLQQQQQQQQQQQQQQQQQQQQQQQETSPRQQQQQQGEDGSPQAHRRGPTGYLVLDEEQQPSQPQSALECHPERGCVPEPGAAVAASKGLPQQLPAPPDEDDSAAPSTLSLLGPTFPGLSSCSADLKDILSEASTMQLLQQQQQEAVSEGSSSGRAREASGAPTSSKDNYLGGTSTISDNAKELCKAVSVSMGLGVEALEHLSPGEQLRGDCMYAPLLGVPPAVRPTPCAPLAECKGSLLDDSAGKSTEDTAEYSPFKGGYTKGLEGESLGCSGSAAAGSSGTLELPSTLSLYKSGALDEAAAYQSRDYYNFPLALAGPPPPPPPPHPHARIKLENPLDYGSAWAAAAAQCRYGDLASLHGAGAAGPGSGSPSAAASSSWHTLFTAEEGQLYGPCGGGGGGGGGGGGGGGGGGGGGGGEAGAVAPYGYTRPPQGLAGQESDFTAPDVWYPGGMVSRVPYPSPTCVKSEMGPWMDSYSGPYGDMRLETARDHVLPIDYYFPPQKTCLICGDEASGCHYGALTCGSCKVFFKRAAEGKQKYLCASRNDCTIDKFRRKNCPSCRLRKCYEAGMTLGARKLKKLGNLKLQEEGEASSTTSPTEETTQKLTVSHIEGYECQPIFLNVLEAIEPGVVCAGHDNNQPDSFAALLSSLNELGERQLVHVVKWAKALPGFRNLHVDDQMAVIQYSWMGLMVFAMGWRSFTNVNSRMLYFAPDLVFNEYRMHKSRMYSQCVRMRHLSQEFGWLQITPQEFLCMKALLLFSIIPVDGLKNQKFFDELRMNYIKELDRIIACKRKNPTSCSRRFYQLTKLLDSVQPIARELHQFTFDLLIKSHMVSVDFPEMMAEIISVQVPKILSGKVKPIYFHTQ
# Estrogen receptor (Homo sapiens), sequence (P03372 whole entry, looked up): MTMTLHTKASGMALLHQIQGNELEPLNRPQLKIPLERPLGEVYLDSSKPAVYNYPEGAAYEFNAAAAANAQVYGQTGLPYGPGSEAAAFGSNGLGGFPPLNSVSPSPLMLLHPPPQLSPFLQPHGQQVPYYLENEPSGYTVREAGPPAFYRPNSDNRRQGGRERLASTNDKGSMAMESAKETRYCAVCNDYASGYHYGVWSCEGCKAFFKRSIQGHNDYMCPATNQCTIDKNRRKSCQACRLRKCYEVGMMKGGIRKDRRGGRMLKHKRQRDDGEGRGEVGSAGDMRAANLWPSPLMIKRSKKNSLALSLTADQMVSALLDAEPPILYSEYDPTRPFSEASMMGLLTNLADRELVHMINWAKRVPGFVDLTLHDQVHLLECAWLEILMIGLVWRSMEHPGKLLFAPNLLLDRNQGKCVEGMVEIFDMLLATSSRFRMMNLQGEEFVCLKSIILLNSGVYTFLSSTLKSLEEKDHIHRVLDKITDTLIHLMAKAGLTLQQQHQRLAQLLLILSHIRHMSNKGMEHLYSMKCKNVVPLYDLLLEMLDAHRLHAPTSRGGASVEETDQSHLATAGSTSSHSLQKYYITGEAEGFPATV
# Aromatase (Homo sapiens), sequence (P11511 whole entry, looked up): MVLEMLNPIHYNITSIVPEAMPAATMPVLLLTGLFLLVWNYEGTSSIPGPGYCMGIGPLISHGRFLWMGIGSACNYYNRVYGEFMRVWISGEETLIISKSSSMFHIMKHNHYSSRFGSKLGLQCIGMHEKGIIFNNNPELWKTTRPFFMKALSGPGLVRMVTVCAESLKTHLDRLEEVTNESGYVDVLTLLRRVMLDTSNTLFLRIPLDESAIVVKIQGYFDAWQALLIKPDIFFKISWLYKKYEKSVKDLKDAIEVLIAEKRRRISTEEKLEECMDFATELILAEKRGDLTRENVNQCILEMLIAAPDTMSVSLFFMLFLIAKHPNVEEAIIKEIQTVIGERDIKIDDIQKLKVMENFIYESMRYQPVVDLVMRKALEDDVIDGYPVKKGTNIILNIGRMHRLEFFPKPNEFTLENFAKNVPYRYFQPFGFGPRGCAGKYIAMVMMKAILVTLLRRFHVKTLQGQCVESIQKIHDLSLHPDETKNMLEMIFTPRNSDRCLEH
SMILES,outcome [1],Potency [2],outcome [3],outcome [4],Potency [5],Potency [6],Potency [7],Potency [8],outcome [9],outcome [10],outcome [11],outcome [12],Potency [13],Potency [14],outcome [15],Potency (Aromatase (Homo sapiens)),Potency [16],Potency [17],Potency [18],Potency [19]
Cc1cc(C(C)(C)C)c(O)c(C)c1CC1=NCCN1,inactive,inactive,inactive,inactive,inactive,inactive,inactive,inactive,inactive,inactive,inactive,inactive,inactive,inactive,inactive,inactive,,,,
C[C@H](N)[C@H](O)c1cccc(O)c1,,,,,inactive,,inactive,,,inactive,inactive,inactive,inactive,inactive,inactive,inactive,inactive,inactive,inactive,inactive
CC1=CCC(C(C)C)=CC1,inactive,,,,inactive,,inactive,,,inactive,inactive,inactive,inactive,inactive,inactive,inactive,,,inactive,inactive
CCOc1cc([N+](=O)[O-])c(OCC)cc1N1CCOCC1,,,,,inactive,,inactive,,inactive,,inactive,inactive,inactive,inactive,inactive,34.4 µM (active),inactive,,inactive,inactive
COC(=O)CCc1ccc(OCC(O)CNC(C)C)cc1 (stereo unspecified),inactive,,,,inactive,,inactive,inactive,inactive,,inactive,,,,inactive,inactive,,,,inactive
Cc1ccccc1OCC(O)CO (stereo unspecified),inactive,,,,inactive,,,inactive,inactive,,,,,,inactive,inactive,,,inactive,inactive
CC(=O)CCCCn1c(=O)c2c(ncn2C)n(C)c1=O,inactive,,,,inactive,,inactive,inactive,inactive,inactive,inactive,inactive,inactive,inactive,inactive,inactive,,,inactive,
CN(CCOc1ccc(NS(C)(=O)=O)cc1)CCc1ccc(NS(C)(=O)=O)cc1,inactive,,,,inactive,,inactive,inactive,inactive,,inactive,inactive,inactive,inactive,inactive,inactive,,,13.3 µM (active),inactive
